An excerpt weighted towards active compounds, which were near 5.9% of everything screened.
TGFb SMAD3 inh: TGF-b pathway inhibition; HepG2 CAGA-GFP TGF-b/SMAD3 reporter, GFP fluorescence, 18 h; TGF-beta stimulated, 500 pg/mL final; Potency, µM (top dose mostly 46.1 µM), without a hit: at the highest dose activity, negative = inhibition, hits mostly inhibitors; 410,000 tested, 1.2% active; also: % is scaled to controls: 0 for no effect and ±100 for the full control effect; nearly all actives have a fitted effect of over 65% in size
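Smad-responsive CAGA-GFP expression was quantified in HEPG2 cells exposed to compounds and 500 pg/mL final TGF-beta for 18 h at 37 degrees C; unstimulated wells defined full inhibition.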
KB-V1 MDR tox: KB-V1 MDR subline cytotoxicity; KB-V1 MDR cells viability, CellTiter-Glo, 72 h; Potency, µM (series often up to 46.1 µM), usual class: cytotoxic; 400,000 tested, 3.4% active; AID 1347076; also: % is scaled to controls: 0 for no effect and ±100 for the full control effect; nearly all actives have a fitted effect of over 60% in size
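Compound-treated KB-V1 multidrug-resistant cells, 72 h, 37 degrees C; viability by CellTiter-Glo. Fitted qHTS curves give the values.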
S2 tox: viability counter-screen for ATXN expression inhibitors; S2 cells (HEK-293 line with an ATXN2-luciferase reporter) viability, CellTiter-Fluor protease fluorescence, 24 h; Potency, µM (highest dose often 56.7 µM), actives largely listed as cytotoxic; 400,000 tested, 0.49% active; AID 651635; also: nearly all actives have a fitted effect of over 40% in size
KB-3-1 tox: KB-3-1 parental cell cytotoxicity. 400,000 tested, 1.4% active. AID 1347075. KB-3-1 viability, CellTiter-Glo ATP luminescence, 72 h. Potency, µM (highest dose often 46.1 µM), most hits filed as cytotoxic; also: % is scaled to controls: 0 for no effect and ±100 for the full control effect; nearly all actives have a fitted effect of over 60% in size
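Screening of KB-3-1 cells (DMEM, 10% FBS, phenol-red free) ran from lowest to highest compound concentration; after 72 h at 37 °C viability was read luminescently and curves fitted.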
ATXN2 expr inh: reduces ATXN2 reporter expression in HEK-293 cells | HEK-293 ATXN2-luciferase reporter, luminescence, 24 h | Potency, µM (doses to about 57 µM), inactives show at the top dose activity change, negative = inhibition, most hits filed as inhibitors | 360,000 tested, 0.72% active; also: % is scaled to controls: 0 for no effect and ±100 for the full control effect; nearly all actives have a fitted effect of over 55% in size
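qHTS (up to 57 uM final) was run with 24 h compound exposure of reporter cells at 37 °C. Each well was multiplexed: SteadyGlo luminescence measured ATXN2-luciferase expression after a fluorogenic Gly-Phe-AFC viability readout (25 uM final).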
HepG2 tox: kills HepG2 cells in TGF-b inhibitor counter-screen; HepG2 CAGA-GFP viability, ATP luminescence, 18 h; Potency, µM (doses to about 46.1 µM), for the others: at the top dose activity change, negative = cytotoxicity, actives largely listed as cytotoxic; 410,000 tested, 0.76% active; AID 588856
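CellTiter-Glo luminescence gave cytotoxicity after 18 hours at 37 degrees C. The cells were HepG2 CAGA-GFP in 1% FBS DMEM, stimulated with 500 pg/mL TGF-beta after compound addition. %Activity was normalised to no-cell wells (complete cell-killing) and DMSO (no toxicity), and curves were fitted and classified.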
* hit, by the source's call; i = inactive; ? = inconclusive; · = not tested or not shown; ! = repeats disagree. Calls follow the shape of the dose curve; as a rule, active = well fitted curve in the direction sought with a large enough effect; inconclusive = small, poorly fitted or top-dose-only effect, or another doubt; inactive = no such curve, though single readings can be large; an effect the other way counts as inactive or inconclusive. Potency is read from the fitted curve at half-maximal effect.

SMILES | TGFb SMAD3 inh | KB-V1 MDR tox | S2 tox | KB-3-1 tox | ATXN2 expr inh | HepG2 tox
O=C(Oc1ccc(/C=N/Nc2ccccc2)cc1)c1ccccc1 | 4% | i | i | i | 0% | -3%
Cc1ccccc1CS(=O)(=O)c1ncc(Cl)c(C(=O)Nc2nnc(C(C)C)s2)n1 | ? | · | · | · | · | -88%
O=c1c(-c2nnc(SCc3ccc(Cl)cc3)o2)cccn1Cc1ccccc1 | ? | 4.6µM* | ? | i | 1% | -19%
Cc1cccc(C(=O)N2CCN(c3ccccn3)CC2)c1 | 1% | ? | i | i | 1% | 4%
O=C1c2ccccc2S(=O)(=O)N1Cc1nc2ccccc2s1 | -6% | i | i | i | 4µM* | -5%
O=c1cc(O)c2c([nH]1)CCC2 | 14% | i | · | ? | · | -4%
Cc1ccc(-c2csc(=Nc3ccccc3)n2Cc2ccc3c(c2)OCO3)cc1 | -13% | i | i | i | 36% | -33%
CCOc1ccc(-n2c(SCC(=O)N3CCCc4ccccc43)nc3c([nH]c4ccccc43)c2=O)cc1 | 1% | ? | i | i | 7% | -13%
FC(F)(F)c1cccc(-c2cc3nc(NC4CCCCC4)ccn3n2)c1 | 16µM* | i | ? | ? | ? | -87%
Cc1cc(C)n(CCc2nc3c4ccccc4nc(SCc4ccc(Cl)cc4)n3n2)n1 | 6% | i | i | i | 9% | 5%
CC(=O)Nc1ccc(-c2cn3cc(C)ccc3n2)cc1 | -2% | 16µM* | i | i | -13% | 1%
COc1ccc(-c2cnc(C)o2)cc1S(=O)(=O)Nc1ccc(C)c(F)c1 | ? | 5.8µM* | ? | 5.8µM* | -11% | -6%
N#Cc1c(OCC(=O)c2ccccc2)nc2c(c1-c1ccco1)CCc1ccccc1-2 | -3% | 8.2µM* | ? | i | 14% | -2%
Cc1ncc2c(c1CNC(=O)c1cncs1)CCN(C(=O)c1ccc(C(F)(F)F)cc1)C2 | · | · | i | · | · | ·
Nc1c(C(=O)Nc2ccccc2)c2nc3ccccc3nc2n1CCCN1CCOCC1 | ? | ? | i | i | ? | 14µM*
CCC(=O)Oc1ccc2c(=O)c(-c3ccc4ccccc4n3)c(CC)oc2c1C | 15% | 13µM* | i | i | 4% | 15%
CCOC(=O)c1c(C)[nH]c(C)c1S(=O)(=O)N1CCN(c2ccc(Cl)cc2)CC1 | -40% | i | ? | i | -25% | -32%
Cc1c(C(=O)NCCC2=CCCCC2)oc2ccc(S(=O)(=O)N3CCC4(CC3)OCCO4)cc12 | -10% | 16µM* | i | ? | ? | -6%
COc1ccc(-c2nc(CSCC(=O)N3CCN(c4ccccc4F)CC3)c(C)o2)cc1 | 6.3µM* | ? | · | ? | ? | -35%
O=C(Nc1ccc(N2CCN(C(=O)c3cccs3)CC2)cc1)c1cccc(F)c1 | -7% | ? | i | 18µM* | -33% | -7%
CN(CC(=O)Nc1cccc(F)c1)C(=O)c1ccc(C2SCCS2)cc1 | ? | 18µM* | i | ? | -37% | -12%
COc1cc(F)ccc1-c1cc(C(=O)Nc2ccc(C)c(NS(C)(=O)=O)c2)[nH]n1 | ? | i | i | i | 3% | -61%
COC(=O)c1cc2c(cc1NC(=O)c1cnn(-c3ccccc3)c1-n1cccc1)OCO2 | -12% | i | i | i | 1% | -27%
CCN1CCN(CC(=O)Nc2ccc(-c3cccc4c(=O)cc(N5CCOCC5)oc34)c3sc4ccccc4c23)CC1 | · | · | · | · | -15% | ·
O=C(Nc1ccc(Cc2ccncc2)cc1)C1CCC(N2C(=O)C3CC=CCC3C2=O)CC1 (stereo not given) | -12% | 15µM* | i | i | -5% | -40%
SMILES | TGFb SMAD3 inh | KB-V1 MDR tox | S2 tox | KB-3-1 tox | ATXN2 expr inh | HepG2 tox
C=C(C)COc1ccc(-c2ncncc2-c2ccc(Br)cc2)c(O)c1 | ? | i | · | i | -13% | -22%
COc1cccc(NC(=O)c2ccc(CN3CCc4ccccc4C3)cc2)c1 | ? | i | i | i | 70% | -52%
CN(c1ccccc1C(=O)O)S(C)(=O)=O | 25% | i | i | i | -4% | 18%
COc1ccc(OC)c(-c2cc(C3CCN(c4cc(Cl)nc(N)n4)CC3)[nH]n2)c1 | ? | 3.3µM* | i | 7.3µM* | ? | -30%
O=C(NCC(c1cccs1)N1CCOCC1)c1cn(-c2ccccc2)nc1-c1ccc(Cl)cc1 (stereo not given) | -4% | 7.3µM* | i | ? | ? | 6%
O=C(c1cccc(Cn2cccn2)c1)N1CCC(n2c(C3CCCO3)nc3cc(C(F)(F)F)ccc32)CC1 (stereo not given) | · | · | i | · | · | ·
N#C/C(=C\c1ccc(Cl)cc1)c1nc2ncccc2[nH]1 | -32% | 18µM* | i | i | 18% | -38%
CN(CC(=O)Nc1ccc(F)cc1)c1ccc(S(=O)(=O)N2CCCCC2)cc1[N+](=O)[O-] | ? | 13µM* | ? | i | -20% | -36%
CC(=O)Nc1cccc(-c2ccnc3c2CC(C)(C(=O)Nc2ccc4c(c2)OCO4)O3)c1 (stereo not given) | -19% | 8.2µM* | ? | 2.3µM* | -17% | -15%
Cc1ccc(P(C)(=O)c2ccc(C)cc2)cc1 | 12% | i | i | i | 12% | -4%
COC(=O)c1c(OCc2ccccc2)cc(=O)n2c1CCN(Cc1cccc(C)n1)CC2 | · | · | i | · | · | ·
COc1ccc(C2(C)NC(=O)N(CC(=O)c3cc(C)n(C4CC4)c3C)C2=O)cc1OC (stereo not given) | -22% | 23µM* | ? | ? | -7% | 11%

From PubChem
